Sampled rows, rich in hits. Any-hit rate of the full collection: about 6.5%.
Marburg entry inh: qHTS for inhibitors of binding or entry into cells for Marburg Virus; actives 1.8% (n = 300,000); Marburg virus pseudotyped entry inhibition, cell reporter; AID 540276, 2011; Potency, µM (doses to about 37.8 µM), without a hit: top-dose activity change, negative = inhibition, hits mostly inhibitors; calls by dose curve; tested in HEK293 cells; further: potency means the concentration at half of the fitted maximal effect
Vaccinia mCherry: qHTS for Stage-Specific Inhibitors of Vaccinia Orthopoxvirus: mCherry Reporter Primary qHTS. Vaccinia virus mCherry reporter infection, fluorescence. Potency, µM (doses to about 36.5 µM), for inactives: top-dose activity change, negative = inhibition, hits mostly inhibitors. actives 0.63% (n = 310,000); calls by dose curve; tested in A549 cells; further: potency means the concentration at half of the fitted maximal effect; nearly all actives have a fitted effect of over 35% in size
Vaccinia Venus: qHTS for Stage-Specific Inhibitors of Vaccinia Orthopoxvirus: Venus Reporter Primary qHTS. Vaccinia virus Venus reporter expression, fluorescence. AID 720580, 2013. actives 0.46% (n = 330,000). Potency, µM (top dose mostly 36.5 µM), for the others: top-dose activity change, negative = inhibition, actives largely listed as inhibitors; calls by dose curve; tested in A549 cells; further: potency means the concentration at half of the fitted maximal effect; nearly all actives have a fitted effect of over 30% in size
HCMV inh: qHTS Assay for inhibitors of the human cytomegalovirus (HCMV); AID 1259415, 2018; actives 4.5% (n = 410,000); activity change, negative = inhibition, % at 57.5 µM; HFF cells, HCMV-luciferase reporter, 72 h; active compounds read low; in the data active means activity change below about -60%; inconclusive means no clear call, values can overlap the other calls; inactive means above about -39%
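Compounds were evaluated in HFFs infected with an HCMV luciferase reporter virus (MOI 1 PFU/cell). Luciferase in lysates collected 72 h post infection served as the replication measure.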
FMDV inh: High Throughput Screening for Foot and Mouth Disease Virus Antivirals; FMDV antiviral cell-based qHTS; Potency, µM (doses to about 57.9 µM), inactives show at the highest dose activity change, negative = inhibition, usual class: inhibitors; actives 1.2% (n = 410,000); AID 1159524, 2015; calls by dose curve; tested in HEK293T cells; further: read-out not given here; potency means the concentration at half of the fitted maximal effect; nearly all actives have a fitted effect of over 45% in size
LASV entry inh: qHTS for Inhibitors of binding or entry into cells for Lassa Virus. Lassa virus pseudotype entry inhibition, cell reporter. Potency, µM (titrated, usually from 37.9 µM), for inactives: at the top dose activity change, negative = inhibition, actives largely listed as inhibitors. actives 1.2% (n = 300,000). AID 540256, 2011; calls by dose curve; tested in HEK293 cells; further: potency means the concentration at half of the fitted maximal effect; nearly all actives have a fitted effect of over 50% in size
Active calls of the source: *; i = inactive; ? = inconclusive; . = no result shown; [ ] = remark or other dose. On the % scale 0 is the no-effect control and ±100 the full control effect.

SMILES | Marburg entry inh | Vaccinia mCherry | Vaccinia Venus | HCMV inh | FMDV inh | LASV entry inh
CCOC(=O)c1cc(NC(=O)Nc2cc(C)ccn2)c(C)nc1C | -19%[46.1 µM] | -19% | -10% | -65* | -6% | 13%
CN(C)S(=O)(=O)c1cccc(-c2cn3cc(Cl)ccc3n2)c1 | ? | . | . | . | 16% | 7%
CC(C)Nc1oc(-c2ccccc2)nc1-c1ccc(C(F)(F)F)cc1 | -8%[14.2 µM] | . | . | . | . | .
CCc1ccc2[nH]c(=O)c(CN(CCCN3CCOCC3)C(=O)Nc3ccc(Cl)cc3)cc2c1 | ? | ? | -28% | 11 | -20% | ?
Cc1ccc(OC(C)C(=O)Nc2nonc2-c2ccc(Br)cc2)cc1C (stereo not drawn) | 2%[46.1 µM] | -8% | 9% | -9 | ? | 15%[46.1 µM]
O=C(c1ccc2c(c1)OCO2)N1C[C@H]2[C@@H](c3ccccc31)[C@H](CO)N2C(=O)CC1CC1 | . | . | . | -6 | . | .
CNC[C@H](CC1CCCCC1)NC[C@H](CO)NCCc1cccc(C(F)(F)F)c1 | . | ? | 20µM* | -100* | -16% | .
COc1cc2c(NC3CCN(C)CC3)nc(N3CCCN(C)CC3)nc2cc1OCCCCC(N)=O | . | -18% | -15% | . | . | .
O=C(O)c1cc(-c2cccs2)nn1-c1cccc(Cl)c1 | 8% | i | -3% | -3 | -17% | 25%
Cc1cc(-c2nnc(-c3ccccc3)c(-c3ccccc3)n2)c(C)o1 | ? | . | . | -65* | -13% | -3%
C[C@]12CC[C@H](O)C[C@H]1CC[C@@H]1[C@@H]2CC[C@]2(C)[C@@H](C3=CC(=O)OC3)CC[C@]12O | . | ? | 1.1µM* | -97* | -17% | .
CC1CCN(CCCCOc2ccccc2-c2ccccc2)CC1 | 2.3µM* | ? | ? | ? | 0% | 2.1µM*
Cc1nn(CC(=O)Nc2ccc(C(C)C)cc2)c(=O)c2c(C)n(-c3ccc(Cl)cc3)nc12 | . | 0% | -16% | 31 | ? | 3%[46.1 µM]
CCOc1ccc(S(=O)(=O)N(C(=O)c2ccncc2)c2ccc3oc(C)c(C(=O)OC)c3c2)cc1 | 10µM* | -25%[7.34 µM] | -27%[7.34 µM] | -79* | -24% | ?
COc1ccc(C(=O)OCc2cc(=O)n3nc(C4CC4)sc3n2)cc1OC | . | -8% | -9% | -8 | -14% | 27%[46.1 µM]
CCN(CC)CCN(C(=O)CCS(=O)(=O)c1ccccc1)c1nc2c(C)cc(C)cc2s1 | ? | 14µM* | ? | ? | -4% | ?
CC1CCN(S(=O)(=O)c2cccc(C(=O)NCC3CCCO3)c2)CC1 (stereo not drawn) | 29%[46.1 µM] | -15% | -14% | -27 | 2% | 6.3µM*
Fc1ccc(Nc2nc3nonc3nc2Nc2cccc(C(F)(F)F)c2)cc1 | 2.2µM* | ? | ? | -101* | ? | ?
COc1cc(S(=O)(=O)NCc2ccncc2)c(OC)cc1Cl | 1%[46.1 µM] | -3% | -8% | -79* | 42% | -28%
COc1ccc(Br)cc1CNC(=O)c1cnc2sc(N3CCCCCC3)nn2c1=O | . | i | -29% | 24 | 0% | -20%[46.1 µM]
Cc1cccc(NC(=O)/C(C#N)=C\c2cc(C)n(-c3ccc(C(=O)O)cc3)c2C)c1 | . | i | -6% | -61* | -14% | .
CCNC(=O)COc1cccc2ccccc12 | 0% | . | . | -69* | 4% | 1%
O=C(O)c1ccc(S(=O)(=O)/N=C2\C=C(Nc3ccccc3F)C(=O)c3ccccc32)cc1 | ? | ? | ? | -98* | ? | ?
Cc1cc(C)c(S(=O)(=O)Nc2cc(-c3cn4ccccc4n3)ccc2C)cc1C | -8%[46.1 µM] | -24% | -16% | -16 | -17% | ?
CC(=O)n1cc(N(C(=O)CCl)c2ccc([N+](=O)[O-])cc2)c2ccccc21 | ? | -28% | -21% | ? | 10µM* | ?
SMILES | Marburg entry inh | Vaccinia mCherry | Vaccinia Venus | HCMV inh | FMDV inh | LASV entry inh
COc1ccccc1C(=O)Nc1ccc(S(=O)(=O)NC2=NCCCCC2)cc1 | -19%[46.1 µM] | i | -11% | -60* | 7% | -25%[46.1 µM]
COc1ccc(NC(=O)CSc2nc(-c3ccco3)cc(C(F)(F)F)n2)cc1Cl | ? | -9%[7.34 µM] | -11%[7.34 µM] | -69* | ? | ?
CC(O)CNCCNCc1c(OCc2ccccc2)ccc2ccccc12 (stereo not drawn) | ? | -2% | -26% | -38 | . | 9.2µM*
Cc1cccc(C)c1OC[C@H](O)CNS(=O)(=O)c1ccccc1C(=O)N1CCOCC1 | 12%[46.1 µM] | . | . | . | . | .
CC(=O)c1[nH]c(C)c(C(=O)NCc2ccc(Cl)cc2)c1C | . | -29% | -29% | -94* | ? | 21%[46.1 µM]
CCOC(=O)N1CCN(CC(O)COCc2cc(OC)c(OC)c(OC)c2)CC1 (stereo not drawn) | ? | i | -18% | 0 | -18% | -1%
CC(C)C1C(c2ccccc2)N(C)C(c2ccccc2)CC1(O)c1ccccc1 (stereo not drawn) | 15µM* | ? | -24% | ? | -30% | ?
O=C(Nc1ccc2nc3n(c(=O)c2c1)CCCC3)c1ccccc1F | . | . | . | 0 | 48% | .
CC(C)(C)c1ccc(-c2cn(-c3ccc(Br)cc3)c3[n+]2CCCS3)cc1 | ? | i | -6% | -98* | ? | ?
O=C(O)c1ccc2c(ccc3nn(-c4ccc(/C=C/c5ccc(-n6nc7ccc8cc(C(=O)O)ccc8c7n6)cc5[S+](=O)([O-])[O-])c([S+](=O)([O-])[O-])c4)nc32)c1 | . | -10% | -15% | . | . | .
C=CCNc1nc(-c2ccccc2)c(C(=O)OCC)cc1C#N | ? | -18% | -26% | 21 | ? | ?
Cc1nn(-c2cccc(Cl)c2)c2nc(-c3cccnc3)cc(C(F)(F)F)c12 | 8%[46.1 µM] | -5% | -3% | -33 | -13% | 16%[46.1 µM]
Fc1ccc(-n2cc(-c3ccccc3)[n+]3c2SCC3)cc1 | -20% | . | . | ? | -22% | 2%
Cc1nc(-c2ccc(NC(=O)c3ccccc3C)cc2)cs1 | ? | ? | ? | -12 | -5% | ?
